Results taken from article PMC5540273 (PLoS ONE, 2017).

What was measured:
p38-alpha = test system: T1, p38-alpha
T1 construct: gene MAPK14

AAK1 = conditions: concentration: 1 μM, replicates: in singlicate; n = 1
ABL1-nonphosphorylated = conditions: concentration: 1 μM, replicates: in singlicate; n = 1
ABL1-phosphorylated = conditions: concentration: 1 μM, replicates: in singlicate; n = 1
ABL2 = conditions: concentration: 1 μM, replicates: in singlicate; n = 1
ACVR1B = conditions: concentration: 1 μM, replicates: in singlicate; n = 1
ACVR1 = conditions: concentration: 1 μM, replicates: in singlicate; n = 1
ACVR2A = conditions: concentration: 1 μM, replicates: in singlicate; n = 1
ACVR2B = conditions: concentration: 1 μM, replicates: in singlicate; n = 1
ACVRL1 = conditions: concentration: 1 μM, replicates: in singlicate; n = 1
ADCK3 = test system: T2, ADCK3; conditions: concentration: 1 μM, replicates: in singlicate; n = 1
T2 construct: gene CABC1

ADCK4 = conditions: concentration: 1 μM, replicates: in singlicate; n = 1
AKT1 = conditions: concentration: 1 μM, replicates: in singlicate; n = 1
AKT2 = conditions: concentration: 1 μM, replicates: in singlicate; n = 1
AKT3 = conditions: concentration: 1 μM, replicates: in singlicate; n = 1
ALK = conditions: concentration: 1 μM, replicates: in singlicate; n = 1
YANK2 = test system: T3, YANK2
T3 construct: gene STK32B
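Throughout, for %Inh: KINOMEscan kinase panel screen.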
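Throughout, for Kd: kd values determined as follow-up on hits from a single-replicate KINOMEscan panel screen.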

| Structure (SMILES) | Kd (p38-alpha) | %Inh (AAK1) | %Inh (ABL1-nonphosphorylated) | %Inh (ABL1-phosphorylated) | %Inh (ABL2) | %Inh (ACVR1B) | %Inh (ACVR1) | %Inh (ACVR2A) | %Inh (ACVR2B) | %Inh (ACVRL1) | %Inh (ADCK3) | %Inh (ADCK4) | %Inh (AKT1) | %Inh (AKT2) | %Inh (AKT3) | %Inh (ALK) | Kd (ZAK) | Kd (YANK2) |
| --- | --- | --- | --- | --- | --- | --- | --- | --- | --- | --- | --- | --- | --- | --- | --- | --- | --- | --- |
| FC(F)(F)c1ccccc1-c1cc(-c2c[nH]nc2-c2ccccn2)ccn1 [GW679396] | 310 nM | 21% | 0% | 0% | 1% | 0% | 0% | 3% | 17% | 0% | 4% | 0% | 0% | 7% | 16% | 18% | – | – |
| Cn1cncc1C(=O)NC1CCN(c2ccnc(Nc3ccc(F)cc3)n2)C1 (stereo not drawn) [GSK1379717] | – | 31% | 0% | 4% | 0% | 0% | 24% | 24% | 2% | 0% | 2% | 26% | 0% | 0% | 0% | 0% | > 10 µM | – |
| Fc1ccc(-c2nc3n(c2-c2ccncc2)CCS3)cc1 [GI98581] | 130 nM | 1% | 0% | 0% | 9% | 15% | 0% | 0% | 20% | 0% | 13% | 23% | 0% | 13% | 9% | 28% | – | – |
| Fc1ccc(-c2nn3cccc(F)c3c2-c2ccncc2)cc1 [GW475620] | 140 nM | 13% | 0% | 0% | 2% | 23% | 11% | 0% | 47% | 22% | 12% | 9% | 0% | 14% | 29% | 16% | – | – |
| CNc1nc(-c2ccc3c(N)n[nH]c3c2)cc(N2C[C@@H](C(=O)Nc3ccccc3)CC[C@H]2C)n1 [GSK2298859] | – | 12% | 1% | 0% | 2% | 0% | 0% | 0% | 12% | 0% | 22% | 26% | 0% | 2% | 0% | 3% | – | 220 nM |
| Nc1nccc(-c2c(-c3ccc(F)cc3)ncn2C2CCN(Cc3ccccc3)CC2)n1 [SB-219980] | 46 nM | 0% | 0% | 0% | 0% | 0% | 7% | 0% | 0% | 9% | 0% | 55% | 15% | 0% | 0% | 16% | – | – |
